Measured values from the supplement of paper PMC8866396.
Where a name gives a salt, the structure may show the parent alone. ± gives the standard deviation of the averaged measurements.

test system: IL-6-GFP PC-9GR; assay: cell viability (CCK-8 OD) relative to DMSO control (fraction of control); higher = more viable cells; conditions: compound concentration: 10 uM; treatment time: 48 h
Procedure, shortened: (§1)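 Each well's viability is its CCK-8 optical density divided by that of the vehicle control well. The cells, PC-9 and PC-9GR lung cancer lines overexpressing IL-6-GFP from a lentiviral construct, were seeded at 3000 cells/well in 96-well plates and exposed for 48 h to each compound of a purchased 510-compound library at a final 10 μM, in two independent replicates.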

Row | SMILES | cell viability
1 | Cl.Cl.O=C(O)COCCN1CCN(C(c2ccccc2)c2ccc(Cl)cc2)CC1 (stereo not drawn) [Cetirizine DiHCl] | 1.08 ± 0.0043
2 | CNNCc1ccc(C(=O)NC(C)C)cc1.Cl [Procarbazine HCl] | 1.02 ± 0.16
3 | O=C(O)CCc1nc(-c2ccccc2)c(-c2ccccc2)o1 [Oxaprozin] | 0.9414 ± 0.0067
4 | Cc1ccc(C(C)C)c(O)c1 [Thymol] | 0.9 ± 0.16
5 | CNCc1ccc(-c2[nH]c3cc(F)cc4c3c2CCNC4=O)cc1.O=P(O)(O)O | 0.93 ± 0.16
6 | CC1=C(CC(=O)O)c2cc(F)ccc2/C1=C\c1ccc(S(C)=O)cc1 (stereo not drawn) [Sulindac] | 1.12 ± 0.075
7 | CCCCCCCCc1ccc(CCC(N)(CO)CO)cc1 [Fingolimod] | 0.513 ± 0.18
8 | Cc1ccc(=O)n(-c2ccccc2)c1 [Pirfenidone] | 1.24 ± 0.21
9 | CC(C)=CCC/C(C)=C/CC/C(C)=C/CCC(=O)OC/C=C(\C)CCC=C(C)C [Gefarnate] | 0.851 ± 0.023
10 | CC(=O)OCC(CCn1cnc2cnc(N)nc21)COC(C)=O [Famciclovir] | 1.32 ± 0.15
11 | CC(C)Cc1ccc(C(C)C(=O)O)cc1.NCCCCC(N)C(=O)O (stereo not drawn) [Ibuprofen Lysine] | 1.28 ± 0.21
12 | CCCCCOC(=O)Nc1nc(=O)n(C2OC(C)C(O)C2O)cc1F (stereo not drawn) [Capecitabine] | 0.655 ± 0.029
13 | C=CCC1/C=C(\C)CC(C)CC(OC)C2OC(O)(C(=O)C(=O)N3CCCCC3C(=O)OC(/C(C)=C/C3CCC(O)C(OC)C3)C(C)C(O)CC1=O)C(C)CC2OC (stereo not drawn) [Tacrolimus (FK506)] | 1.14 ± 0.079
14 | C#Cc1cccc(Nc2ncnc3cc4c(cc23)OCCOCCOCCO4)c1 [Icotinib] | 1.18 ± 0.048

test system: IL-6-GFP PC-9; assay: as above; conditions: compound concentration: 10 uM; treatment time: 48 h
Procedure, shortened: as §1

Row | SMILES | cell viability
15 | Nc1nc(N)c2nc(-c3ccccc3)c(N)nc2n1 [Triamterene] | 0.842 ± 0.038
16 | Nc1nc(CC(=O)Nc2ccc(CCNCC(O)c3ccccc3)cc2)cs1 (stereo not drawn) [Mirabegron] | 0.791 ± 0.035
17 | Cc1c(Cl)cccc1Nc1ncccc1C(=O)O [Clonixin] | 1.08 ± 0.027
18 | CCOc1ccccc1OCCNC(C)Cc1ccc(OC)c(S(N)(=O)=O)c1 (stereo not drawn) [Tamsulosin] | 1.316 ± 0.0058
19 | COc1cc2nccc(Oc3ccc(NC(=O)C4(C(=O)Nc5ccc(F)cc5)CC4)cc3)c2cc1OC | 0.56 ± 0.041
20 | CC(=O)OCC(=O)C1(O)CCC2C3CCC4=CC(=O)CCC4(C)C3C(=O)CC21C (stereo not drawn) [Cortisone acetate] | 1.12 ± 0.1
21 | Cl.NC1=NCC2c3ccccc3Cc3ccccc3N12 (stereo not drawn) [Epinastine HCl] | 1.22 ± 0.014
22 | CC(C)CC(NC(=O)CNC(=O)c1cc(Cl)ccc1Cl)B1OC(=O)CC(CC(=O)O)(C(=O)O)O1 (stereo not drawn) [Ixazomib Citrate (MLN9708)] | 0.339 ± 0.12
23 | CC(=O)N1CC(O)CC1C(=O)O (stereo not drawn) [Oxaceprol] | 1.05 ± 0.098
24 | O=c1[nH]c(=O)n(C2CC(O)C(CO)O2)cc1F (stereo not drawn) [Floxuridine] | 0.808 ± 0.25
25 | Cl.c1ccc(CN(CC2=NCCN2)c2ccccc2)cc1 [Antazoline HCl] | 1.31 ± 0.11
26 | COc1cc2c(Nc3ccc(Br)cc3F)ncnc2cc1OCC1CCN(C)CC1 [Vandetanib (ZD6474)] | 0.551 ± 0.059
27 | CC(=O)Nc1ccc(OC(=O)c2ccccc2OC(C)=O)cc1 [Benorylate] | 1.13 ± 0.046
28 | O=C(O)CCCN1CCC(OC(c2ccc(Cl)cc2)c2ccccn2)CC1.O=S(=O)(O)c1ccccc1 (stereo not drawn) [Bepotastine Besilate] | 0.84 ± 0.015
29 | CN(C)CCCOc1nn(Cc2ccccc2)c2ccccc12.Cl [Benzydamine HCl] | 0.549 ± 0.52
30 | CN(C(=O)c1c(O)c2ccccc2n(C)c1=O)c1ccccc1 [Roquinimex] | 1.15 ± 0.038
31 | COc1nc(N)nc2c1ncn2C1OC(CO)C(O)C1O (stereo not drawn) [Nelarabine] | 0.758 ± 0.029
32 | Cc1ccc(NC(=O)c2ccc(CN3CCN(C)CC3)cc2)cc1Nc1nc(-c2cccnc2)cs1 [Masitinib (AB1010)] | 0.366 ± 0.26
33 | Cc1cc(S(=O)(=O)[O-])c2c(C)ccc(C(C)C)cc1-2.[Na+] [Sodium gualenate] | 0.583 ± 0.022
34 | Cc1coc2c1C(=O)C(=O)c1c-2ccc2c(C)cccc12 [Tanshinone I] | 1.51 ± 0.29

Row | SMILES | cell viability
35 | CCCCCCCCCCCC1=C(O)C(=O)C=C(O)C1=O [Embelin] | 1.12 ± 0.44
36 | O=C(c1ccc(F)c(F)c1Nc1ccc(I)cc1F)N1CC(O)(C2CCCCN2)C1 (stereo not drawn) [Cobimetinib (GDC-0973, RG7420)] | 0.115 ± 0.15
37 | CC#CCn1c(N2CCCC(N)C2)nc2c1c(=O)n(Cc1nc(C)c3ccccc3n1)c(=O)n2C (stereo not drawn) [Linagliptin] | 0.883 ± 0.22
38 | COc1cc2ncnc(Nc3ccc(F)c(Cl)c3)c2cc1OCCCN1CCOCC1.Cl [Gefitinib hydrochloride] | 0.6584 ± 0.0058
39 | CCC1(O)CC2CN(CCc3c([nH]c4ccccc34)C(C(=O)OC)(c3cc4c(cc3OC)N(C=O)C3C(O)(C(=O)OC)C(OC(C)=O)C5(CC)C=CCN6CCC43C65)C2)C1.O=S(=O)(O)O (stereo not drawn) [Vincristine sulfate] | 0.553 ± 0.11
40 | Cl.Cl.O=C(O)COCCN1CCN(C(c2ccccc2)c2ccc(Cl)cc2)CC1 (stereo not drawn) [Cetirizine DiHCl] | 1.02 ± 0.033
41 | CNNCc1ccc(C(=O)NC(C)C)cc1.Cl [Procarbazine HCl] | 1.17 ± 0.042
42 | O=C(O)CCc1nc(-c2ccccc2)c(-c2ccccc2)o1 [Oxaprozin] | 0.543 ± 0.2
43 | Cc1ccc(C(C)C)c(O)c1 [Thymol] | 1.08 ± 0.2
44 | CNCc1ccc(-c2[nH]c3cc(F)cc4c3c2CCNC4=O)cc1.O=P(O)(O)O | 1.05 ± 0.15
45 | CC1=C(CC(=O)O)c2cc(F)ccc2/C1=C\c1ccc(S(C)=O)cc1 (stereo not drawn) [Sulindac] | 0.821 ± 0.32
46 | CCCCCCCCc1ccc(CCC(N)(CO)CO)cc1 [Fingolimod] | 0.924 ± 0.37
47 | Cc1ccc(=O)n(-c2ccccc2)c1 [Pirfenidone] | 1.07 ± 0.31
48 | CC(C)=CCC/C(C)=C/CC/C(C)=C/CCC(=O)OC/C=C(\C)CCC=C(C)C [Gefarnate] | 1.06 ± 0.17
49 | CC(=O)OCC(CCn1cnc2cnc(N)nc21)COC(C)=O [Famciclovir] | 1.26 ± 0.18
50 | CC(C)Cc1ccc(C(C)C(=O)O)cc1.NCCCCC(N)C(=O)O (stereo not drawn) [Ibuprofen Lysine] | 1.25 ± 0.29
51 | CCCCCOC(=O)Nc1nc(=O)n(C2OC(C)C(O)C2O)cc1F (stereo not drawn) [Capecitabine] | 0.459 ± 0.015
52 | C=CCC1/C=C(\C)CC(C)CC(OC)C2OC(O)(C(=O)C(=O)N3CCCCC3C(=O)OC(/C(C)=C/C3CCC(O)C(OC)C3)C(C)C(O)CC1=O)C(C)CC2OC (stereo not drawn) [Tacrolimus (FK506)] | 1.34 ± 0.11
53 | C#Cc1cccc(Nc2ncnc3cc4c(cc23)OCCOCCOCCO4)c1 [Icotinib] | 0.58 ± 0.11
